Experimental data reported in PubChem BioAssay (NCATS).
Values without a mark were called inactive. Results filed as inconclusive are left out. Where a call stands in place of a potency, no number is given. Active and inactive are the calls of the source. Unless noted, calls come from the whole dose curve; as a rule, active = well fitted curve in the direction sought with a large enough effect; inconclusive = small, poorly fitted or top-dose-only effect, or another doubt; inactive = no such curve, though single readings can be large; an effect the other way counts as inactive or inconclusive.

How the values were obtained:
[1] = biological target: Lysine-specific demethylase 5B (Homo sapiens) (UniProt Q9UGL1); assay: Optimization screen for KDM5B Histone Demethylases FDH coupled qHTS against the LOPAC library (AID 1347166)
Lysine-specific demethylase 5B (Homo sapiens), sequence (Q9UGL1 whole entry, looked up): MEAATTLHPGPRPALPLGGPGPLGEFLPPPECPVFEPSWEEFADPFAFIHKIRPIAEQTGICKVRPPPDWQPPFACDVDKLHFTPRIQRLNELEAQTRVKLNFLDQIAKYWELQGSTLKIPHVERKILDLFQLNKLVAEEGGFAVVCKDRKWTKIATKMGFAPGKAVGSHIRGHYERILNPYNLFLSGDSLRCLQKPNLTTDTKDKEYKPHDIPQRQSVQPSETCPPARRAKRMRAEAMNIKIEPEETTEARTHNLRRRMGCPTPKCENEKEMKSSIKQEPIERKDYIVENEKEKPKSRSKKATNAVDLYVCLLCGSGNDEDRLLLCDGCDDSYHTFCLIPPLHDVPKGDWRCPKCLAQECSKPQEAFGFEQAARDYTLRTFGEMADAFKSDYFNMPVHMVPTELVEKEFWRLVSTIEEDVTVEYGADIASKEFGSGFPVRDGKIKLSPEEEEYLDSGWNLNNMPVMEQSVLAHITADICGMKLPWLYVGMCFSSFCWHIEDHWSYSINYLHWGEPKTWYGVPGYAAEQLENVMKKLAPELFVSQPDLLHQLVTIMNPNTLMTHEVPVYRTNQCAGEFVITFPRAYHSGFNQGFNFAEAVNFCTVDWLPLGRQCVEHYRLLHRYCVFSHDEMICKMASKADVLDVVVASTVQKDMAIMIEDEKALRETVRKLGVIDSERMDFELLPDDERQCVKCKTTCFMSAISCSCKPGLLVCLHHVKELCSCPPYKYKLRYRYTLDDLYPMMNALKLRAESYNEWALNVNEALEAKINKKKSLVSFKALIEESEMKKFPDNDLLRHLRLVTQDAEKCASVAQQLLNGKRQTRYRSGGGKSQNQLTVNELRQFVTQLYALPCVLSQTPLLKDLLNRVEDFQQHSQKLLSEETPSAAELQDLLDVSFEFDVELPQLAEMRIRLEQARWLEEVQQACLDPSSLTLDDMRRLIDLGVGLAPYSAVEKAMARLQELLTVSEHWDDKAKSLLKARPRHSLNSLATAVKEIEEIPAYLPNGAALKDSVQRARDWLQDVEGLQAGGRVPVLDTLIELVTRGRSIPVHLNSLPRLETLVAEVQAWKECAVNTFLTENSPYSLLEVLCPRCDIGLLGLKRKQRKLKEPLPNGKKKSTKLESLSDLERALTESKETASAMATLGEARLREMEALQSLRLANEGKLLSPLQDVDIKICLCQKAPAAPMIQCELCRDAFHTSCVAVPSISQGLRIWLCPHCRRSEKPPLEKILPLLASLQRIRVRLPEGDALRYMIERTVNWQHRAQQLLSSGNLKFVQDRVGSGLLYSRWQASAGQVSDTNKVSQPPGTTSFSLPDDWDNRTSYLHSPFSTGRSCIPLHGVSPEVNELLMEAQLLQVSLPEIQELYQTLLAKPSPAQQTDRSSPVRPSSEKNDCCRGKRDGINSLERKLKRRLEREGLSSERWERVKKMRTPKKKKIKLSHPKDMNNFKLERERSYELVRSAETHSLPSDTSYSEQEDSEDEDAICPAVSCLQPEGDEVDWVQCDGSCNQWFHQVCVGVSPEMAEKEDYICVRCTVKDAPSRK
In short: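 KDM5BDeltaAP (200nM final) in 50mM HEPES pH 7.5, 0.01% Tween-20 was preincubated with compound for 10 min at room temperature. A substrate mix of 12.5uM H3K4Me3, 25uM a-ketoglutarate, ascorbate, Fe2+, NAD+ and formaldehyde dehydrogenase was then added. NADH fluorescence (340/450 nm) was read initially and after 30 min.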

[2] = Validation qHTS assay for inhibitors of Activation Induced Cytidine Deaminase (AID): UDG Counterscreen signal (AID 1347427)
In short: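 Fluorescence at 560 nm excitation, 665 nm emission reports UDG signal after 250 mM NaOH (2x) addition and 30 min. Enzymes (AID 1 uM, UDG 2 U/mL, at 4/3x) preincubated 10 min with compound, then 4 h with 4x 250 nM DJC20/DJC23 substrate at room temperature.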

[3] = biological target: Single-stranded DNA cytosine deaminase (Homo sapiens) (UniProt Q9GZX7); assay: Validation qHTS assay for inhibitors of Activation Induced Cytidine Deaminase (AID): AID signal (AID 1347429)
Single-stranded DNA cytosine deaminase (Homo sapiens), sequence (Q9GZX7 whole entry, looked up): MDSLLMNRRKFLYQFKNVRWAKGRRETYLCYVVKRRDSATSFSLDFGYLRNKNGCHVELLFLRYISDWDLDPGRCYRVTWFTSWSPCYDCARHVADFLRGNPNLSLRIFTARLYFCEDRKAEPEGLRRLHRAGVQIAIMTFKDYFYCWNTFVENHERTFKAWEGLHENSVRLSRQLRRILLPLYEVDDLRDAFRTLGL
In short: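 Steps: dispense AID with UDG; pin-transfer compound up to 114 uM final; add DJC20/DJC23 substrate and hold 4 hr at room temperature; add NaOH, hold 30 min; read FRET signal (540/590 nm).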

[4] = biological target: Calcium and integrin-binding protein 1 (Homo sapiens) (UniProt Q99828); assay: Primary qHTS for Identification of Calcium Integrin Binding Protein 1 (CIB1) Competitor (AID 1508620);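 note: GST tagged CIB1 binding a fluorescein labelled alphaIIb integrin peptide tracer; top concentration of the series differs between compounds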
Calcium and integrin-binding protein 1 (Homo sapiens), sequence (Q99828 whole entry, looked up): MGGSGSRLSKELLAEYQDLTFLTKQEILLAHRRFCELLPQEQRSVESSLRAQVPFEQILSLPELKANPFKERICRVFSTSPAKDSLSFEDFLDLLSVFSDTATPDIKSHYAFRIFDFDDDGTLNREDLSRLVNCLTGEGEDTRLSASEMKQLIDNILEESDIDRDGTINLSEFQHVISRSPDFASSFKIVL
In short: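 CIB1-GST (1 uM final) and compound incubated 15 min at room temperature before adding FITC-alphaIIb peptide tracer (100 nM final). Competition for binding read by fluorescence polarization (ex 480, em 540) after another 15 min at room temperature.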

[5] = Primary qHTS for small molecule stabilizers of the endoplasmic reticulum resident proteome: Secreted ER Calcium Modulated Protein (SERCaMP) assay (AID 1508630)
In short: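 The SH-SY5Y reporter protocol was run at 3 concentrations up to 38.3 uM (primary) or 11 concentrations (follow-up): 16 h compound, 100 nM thapsigargin for 4 h, then extracellular luciferase luminescence.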

[6] = Vero cells viability qHTS for Zika virus inhibitors (AID 1347167)
In short: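 Luminescent ATP readout (CellTiter Glo) after 30 min at 37 degrees C gives viability; cells in DMEM + 4% FBS were treated 24 to 48 hours with compound, following overnight attachment.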

[7] = Tertiary RLuc qRT-PCR qHTS assay for Zika virus inhibitors (AID 1347169); note: nearly all actives have a fitted effect of over 55% in size; note: potency is the fitted concentration of half-maximal effect
In short: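 Luminescence read-out: live-cell Renilla luciferase substrate applied to infected Vero cells, signal measured after 1-1.5 hrs. Cells had received compound before ZIKV-RLuc (Cambodian strain, MOI 1-2) infection and were incubated 48-72 hrs at 37 degrees C.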

[8] = qHTS to identify inhibitors of the type 1 interferon - major histocompatibility complex class I in skeletal muscle: primary screen against the NCATS Mechanism Interrogation Plate v5.0 (MIPE) Libary (AID 1347411); note: nearly all actives have a fitted effect of over 65% in size; note: potency is the fitted concentration of half-maximal effect
In short: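 Seed engineered human myoblasts (HLA-B HiBit) in medium without dexamethasone containing 4 ng/ml IFN-beta; after 1 hr add compound titrations (top 46 uM final). Incubate 24 hrs at 37 C, lyse 10 min with HiBiT reagent, read luminescence.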

[9] = biological target: Cytochrome P450 2D6 (Homo sapiens) (UniProt P10635); assay: Cytochrome P450 family 2 subfamily D member 6 (CYP2D6) small molecule antagonists: luciferase biochemical (cell-free) qHTS assay (AID 1645840; active = well fitted curve in the direction sought with a large enough effect in the repeat runs; an effect the other way counts as inactive or inconclusive; note: series mostly up to about 57 µM; nearly all actives have a fitted effect of over 55% in size)
Cytochrome P450 2D6 (Homo sapiens), sequence (P10635 whole entry, looked up): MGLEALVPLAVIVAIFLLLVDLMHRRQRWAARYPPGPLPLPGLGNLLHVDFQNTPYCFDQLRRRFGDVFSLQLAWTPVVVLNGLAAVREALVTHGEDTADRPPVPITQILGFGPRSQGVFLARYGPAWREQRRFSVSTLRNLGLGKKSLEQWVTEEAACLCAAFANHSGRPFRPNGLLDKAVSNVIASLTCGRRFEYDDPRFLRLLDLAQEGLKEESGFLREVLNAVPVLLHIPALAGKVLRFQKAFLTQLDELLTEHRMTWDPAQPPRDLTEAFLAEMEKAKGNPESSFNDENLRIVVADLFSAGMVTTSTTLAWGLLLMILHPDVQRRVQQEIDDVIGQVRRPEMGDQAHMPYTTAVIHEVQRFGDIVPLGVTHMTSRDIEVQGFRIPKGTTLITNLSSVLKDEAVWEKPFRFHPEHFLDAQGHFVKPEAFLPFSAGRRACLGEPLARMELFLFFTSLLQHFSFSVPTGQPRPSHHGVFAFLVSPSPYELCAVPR
In short: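 P450-Glo CYP2D6 system: proluciferin substrate converted by enzyme to luciferin, read by luminescence proportional to activity. Enzyme-substrate mix with compound 10 min at room temperature, then NADPH regeneration 1 h before detection reagent.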

[10] = Counterscreen qHTS for small molecule stabilizers of the endoplasmic reticulum resident proteome: GLuc-NoTag assay (AID 1508627); note: series mostly up to about 76 µM
In short: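 Counterscreen line: SH-SY5Y-GLuc-NoTag cells, treated with compound 19 hr before a 4 hr, 100 nM thapsigargin calcium depletion. Secreted Gaussia luciferase in the medium was measured by luminescence after coelenterazine was added (0.07x final), with cells unlysed.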

[11] = Confirmatory qHTS for small molecule stabilizers of the endoplasmic reticulum resident proteome: Secreted ER Calcium Modulated Protein (SERCaMP) assay (AID 1508628); note: series mostly up to about 76 µM; nearly all actives have a fitted effect of over 40% in size
In short: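 Reporter secretion upon ER calcium depletion (100 nM thapsigargin, 4 h, 37C) is measured as medium luminescence with coelenterazine, after 16 h compound pretreatment of SH-SY5Y-GLuc-SERCaMP cells; primary at three concentrations up to 38.3 uM, follow-up at 11 (up to 76.6 uM).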

In the case of C[C@H]1O[C@@H](n2cc(F)c(=O)[nH]c2=O)[C@H](O)[C@H]1O, the outcome [1] is reported as “inactive”, the outcome [2] is reported as “inactive” and the outcome [3] is reported as “inactive”. The Potency [4] was “inactive” and the Potency [5] was “inactive”.
In the case of O=S(=O)(O)c1ccc2cc(N=Nc3cc(S(=O)(=O)O)c4cccnc4c3O)ccc2c1, the outcome [6] is reported as “inactive”, the Potency [7] is reported as 3.7 µM (active) and the Potency [8] is reported as “inactive”. The Potency [5] was “inactive” and the Potency [9] was “inactive”.
In the case of CN(C)N=Nc1nc[nH]c1C(N)=O, the Potency [8] is reported as “inactive” and the Potency [4] is reported as “inactive”.
For CCCCC[C@H](O)C=C[C@H]1[C@H](O)CC(=O)[C@H]1CCCCCCC(=O)O, the outcome [6] was “inactive” and the Potency [7] was “inactive”.
In the case of Fc1ccc(C(c2ccc(F)cc2)N2CCN(CC=Cc3ccccc3)CC2)cc1, the outcome [6] is reported as “inactive” and the Potency [5] is reported as “inactive”.
For COc1ccc(-c2ccc3ncc4c(c3c2)n(-c2ccc(N3CCNCC3)c(C(F)(F)F)c2)c(=O)n4C)cn1, the activity change, negative = cytotoxicity [6] was -1.62% [at 4.93 µM], the Potency [8] was 0.147 µM (active) and the Potency [4] was “inactive”. For the same compound, the Potency [5] was “inactive”.
In the case of O=C(O)C1=CC(O)C(O)[C@H](O)C1 (stereo partly specified), the Potency [8] is reported as “inactive” and the Potency [4] is reported as “inactive”.
With N#CC(c1ccnc(NCCc2cccnc2)n1)c1nc2ccccc2s1 (stereo unspecified) the Potency [8] was 14.7 µM (active) and the Potency [4] was “inactive”.
For Cc1cc2nc3c(=O)[nH]c(=O)nc-3n(CC(O)C(O)C(O)CO)c2cc1C (stereo unspecified), the Potency [10] was “inactive”.
With CN(C(Cc1ccc(OS(=O)(=O)c2cccc3cnccc23)cc1)C(=O)N1CCN(c2ccccc2)CC1)S(=O)(=O)c1cccc2cnccc12 (stereo unspecified) the Potency [11] was “inactive”.
In the case of CN(C)CCOc1cc(-c2cn[nH]c2)ccc1NC(=O)C1COc2ccccc2O1 (stereo unspecified), the Potency [8] is reported as “inactive”, the Potency [4] is reported as “inactive” and the Potency [5] is reported as “inactive”.
For CCC(c1ccc(O)cc1)C(CC)c1ccc(O)cc1 (stereo unspecified), the Potency [8] was “inactive”, the Potency [4] was “inactive” and the Potency [5] was “inactive”.
For CN1C(=O)C[C@H](C(=O)N[C@@H](Cc2cnc[nH]2)C(=O)N2CCC[C@@H]2C(N)=O)NC1=O, the Potency [8] was “inactive”, the Potency [4] was “inactive” and the Potency [5] was “inactive”.
For Cc1ccc(S(=O)(=O)Nc2nc3ccccc3nc2Nc2ccc3nsnc3c2)cc1, the Potency [8] was “inactive”, the Potency [4] was “inactive” and the Potency [5] was “inactive”.
For COc1cccc(OC)c1-c1cc(C(=O)NC2(C(=O)O)C3CC4CC(C3)CC2C4)nn1-c1ccnc2cc(Cl)ccc12 (stereo unspecified), the Potency [8] was “inactive”, the Potency [4] was “inactive” and the Potency [5] was “inactive”.
In the case of COc1nc(C)cnc1NS(=O)(=O)c1cccnc1-c1ccc(-c2nnco2)cc1, the Potency [8] is reported as “inactive”, the Potency [4] is reported as “inactive” and the Potency [5] is reported as “inactive”.
For Cc1cc(OCCCS(C)(=O)=O)cc(C)c1-c1cccc(COc2ccc3c(c2)OC[C@H]3CC(=O)O)c1, the Potency [8] was “inactive”, the Potency [4] was “inactive” and the Potency [5] was “inactive”.
For CCN(CCO)CCCOc1ccc2c(Nc3cc(CC(=O)Nc4cccc(F)c4)[nH]n3)ncnc2c1, the Potency [8] was “inactive”, the Potency [4] was “inactive” and the Potency [5] was “inactive”.
For CC(C)Oc1cc(Nc2nc(N[C@@H](C)c3ccc(F)cn3)ncc2Cl)[nH]n1, the Potency [8] was 1.65 µM (active), the Potency [4] was “inactive” and the Potency [5] was “inactive”.
For CC[C@H](C=C[C@@H](C)[C@H]1CC[C@H]2[C@@H]3CC=C4C[C@@H](O)CC[C@]4(C)[C@@H]3CC[C@]12C)C(C)C, the Potency [8] was “inactive”, the Potency [4] was “inactive” and the Potency [5] was “inactive”.
With Cc1ccc(S(=O)(=O)OCC(=O)Nc2ccc(C(=O)O)c(O)c2)cc1 the Potency [8] was “inactive”, the Potency [4] was “inactive” and the Potency [5] was “inactive”.
For COc1cc(F)c(C(C)C)cc1-c1ccc(C(F)(F)F)cc1CN1C(=O)O[C@H](c2cc(C(F)(F)F)cc(C(F)(F)F)c2)[C@@H]1C, the Potency [8] was “inactive”, the Potency [4] was “inactive” and the Potency [5] was “inactive”.
In the case of NC(=O)c1ccc(N(C(N)=O)c2c(F)cccc2F)nc1-c1ccc(F)cc1F, the Potency [8] is reported as “inactive”, the Potency [4] is reported as “inactive” and the Potency [5] is reported as “inactive”.
With Cc1ccc(C2=Nc3ccc(Cl)cc3OC2)cc1 the Potency [8] was “inactive”, the Potency [4] was “inactive” and the Potency [5] was “inactive”.
With Cc1ccc2c(=O)c3cccc(CC(=O)O)c3oc2c1C the Potency [8] was “inactive”, the Potency [4] was “inactive” and the Potency [5] was “inactive”.
In the case of O=C1CCCC(=O)C1C(=O)c1ccc(C(F)(F)F)cc1[N+](=O)[O-], the Potency [8] is reported as “inactive”, the Potency [4] is reported as “inactive” and the Potency [5] is reported as “inactive”.
With O=C(O)c1ccc(O)c2ncc(N3CCOCC3)cc12 the Potency [8] was “inactive”, the Potency [4] was “inactive” and the Potency [5] was “inactive”.
In the case of O=[N+]([O-])c1ccc(Nc2ccccc2-c2ccccc2)c2nonc12, the Potency [8] is reported as 26.2 µM (active), the Potency [4] is reported as “inactive” and the Potency [5] is reported as “inactive”.
With N[C@@H](CC(=O)N1CCn2c(nnc2C(F)(F)F)C1)Cc1cc(F)c(F)cc1F the Potency [8] was “inactive”, the Potency [4] was “inactive” and the Potency [5] was “inactive”.
With Nc1ccn([C@@H]2O[C@H](CO)[C@@H](O)[C@H]2O)c(=O)n1 the Potency [8] was “inactive”, the Potency [4] was “inactive” and the Potency [5] was “inactive”.
In the case of C[C@]12CC[C@@H]3c4ccc(O)cc4CC[C@H]3[C@H]1[C@@H](O)[C@@H](O)[C@H]2O, the Potency [8] is reported as “inactive”, the Potency [4] is reported as “inactive” and the Potency [5] is reported as “inactive”.
For CCOc1ccccc1N=Nc1c(C)[nH]n(-c2nc(-c3ccccc3)cs2)c1=O, the Potency [8] was “inactive”, the Potency [4] was “inactive” and the Potency [5] was “inactive”.
For COC(=O)[C@H](c1ccccc1Cl)N1CCc2sccc2C1, the Potency [8] was “inactive”, the Potency [4] was “inactive” and the Potency [5] was “inactive”.
For O=C(NC[C@H](O)CO)c1ccncc1Nc1ccc(I)cc1F, the Potency [8] was “inactive”, the Potency [4] was “inactive” and the Potency [5] was “inactive”.
With CCC[C@H](N[C@@H](C)C(=O)N1[C@@H]2CCCC[C@H]2C[C@H]1C(=O)O)C(=O)OCC the Potency [8] was “inactive”, the Potency [4] was “inactive” and the Potency [5] was “inactive”.
With CNc1nc(Nc2ccc(C(=O)N3CCOCC3)cc2OC)ncc1Cl the Potency [8] was “inactive”, the Potency [4] was “inactive” and the Potency [5] was “inactive”.
With CCC(=O)NCC[C@@H]1CCc2ccc3c(c21)CCO3 the Potency [8] was “inactive”, the Potency [4] was “inactive” and the Potency [5] was “inactive”.
In the case of CC(C)[C@H](O)C(=O)N[C@@H](C)C(=O)N[C@@H]1C(=O)N(C)CCc2ccccc21, the Potency [8] is reported as “inactive”, the Potency [4] is reported as “inactive” and the Potency [5] is reported as “inactive”.
In the case of c1ccc(-c2oc3ncnc(NC[C@@H]4CCCO4)c3c2-c2ccccc2)cc1, the Potency [8] is reported as “inactive”, the Potency [4] is reported as “inactive” and the Potency [5] is reported as “inactive”.
In the case of C[C@H](c1ccc(F)cc1CCCC(=O)O)N(c1cc(F)ccc1F)S(=O)(=O)c1ccc(Cl)cc1, the Potency [8] is reported as “inactive”, the Potency [4] is reported as “inactive” and the Potency [5] is reported as “inactive”.
